# Measurements from PubChem BioAssay.
# Entries with a potency or affinity are not part of this list. Activity calls are given as the source filed them. Cut-off not given; nearly all actives show IC50 up to about 0.91 µM.
# Target: Calcium-dependent protein kinase 4 (Plasmodium falciparum (isolate 3D7)) (UniProt Q8IBS5)
# Assay: PfCDPK4 kinase inhibitors, biochemical, TCAMS library (AID 1159588)
# Conditions: recombinant PfCDPK4, Kinase-Glo ATP depletion luminescence
# Calcium-dependent protein kinase 4 (Plasmodium falciparum (isolate 3D7)), sequence (Q8IBS5 whole entry, looked up): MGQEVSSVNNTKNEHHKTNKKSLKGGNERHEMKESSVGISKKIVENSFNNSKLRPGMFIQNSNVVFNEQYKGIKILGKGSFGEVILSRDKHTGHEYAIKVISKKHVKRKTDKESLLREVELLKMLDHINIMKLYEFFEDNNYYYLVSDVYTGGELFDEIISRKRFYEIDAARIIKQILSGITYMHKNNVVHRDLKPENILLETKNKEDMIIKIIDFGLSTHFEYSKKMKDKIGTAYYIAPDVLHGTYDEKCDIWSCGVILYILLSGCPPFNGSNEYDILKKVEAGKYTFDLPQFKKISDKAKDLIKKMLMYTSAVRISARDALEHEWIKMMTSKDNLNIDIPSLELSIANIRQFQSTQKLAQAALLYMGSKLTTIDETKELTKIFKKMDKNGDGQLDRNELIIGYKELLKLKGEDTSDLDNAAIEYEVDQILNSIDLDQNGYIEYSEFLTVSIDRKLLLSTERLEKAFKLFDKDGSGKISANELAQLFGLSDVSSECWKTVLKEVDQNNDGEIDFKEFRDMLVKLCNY
row,Structure (SMILES),outcome
1,Cc1cc(NCCCCCCCCNc2cc(C)nc3ccccc23)c2ccccc2n1,inactive
2,CC(C)n1ncc2c(C(=O)N3CCCC4CCCCC43)cc(C3CC3)nc21 (stereo not given),inactive
3,CCCC1CCNC(C(O)c2ccnc3ccc(OC)cc23)C1 (stereo not given),inactive
4,CC(C)C(=O)n1ncc2c3c(N)nc(N)nc3ccc21,inactive
5,Oc1ccc(CCCNc2nc(NCc3cccc4ccccc34)nc(N3CCNCC3)n2)cc1,inactive
6,CC1N=C(N)N=C(N)N1OCc1ccccc1 (stereo not given),inactive
7,CC(C)c1cc(N)c2cc(NC(=O)COCC(=O)Nc3ccc4nc(C(C)C)cc(N)c4c3)ccc2n1,inactive
8,Cc1ccnc(Nc2nc(-c3ccccn3)cs2)c1,inactive
9,NC(=O)c1cccc(C(=O)Nc2ccc(-c3cccc(-c4nc5ccc(C(F)(F)F)cc5[nH]4)c3)cc2)c1,inactive
10,COc1ccc(CC(=O)Nc2ccc(Nc3nc(C)cc(N(C)C)n3)cc2)cc1,inactive
11,CC1(C)N=C(NC(=O)c2ccc([N+](=O)[O-])cc2)N=C(N)N1OCc1ccc2ccccc2c1,inactive
12,Cc1ccc(C)c(C2CCN(CCCCNC(=O)c3ccc(NC(=O)c4ccc(Cl)cc4)cc3)CC2)c1,inactive
13,CCCc1ccc(NC(=O)c2ccc(CN3CCCN(Cc4cccc(O)c4)CC3)cc2)cc1,inactive
14,Cc1[nH]c(C)c(-c2ccc(OCc3cccc(C(F)(F)F)c3)nc2)c(=O)c1Br,inactive
15,COc1ccccc1NC(=O)Nc1cccc(-c2cccc(-c3nc4ccc(C(F)(F)F)cc4[nH]3)c2)c1,inactive
16,Cc1cc(NN=Cc2cccc(F)c2)c2ccc(F)cc2n1,inactive
17,CN1CCc2cc(I)c(O)cc2C1Cc1ccccc1Cl (stereo not given),inactive
18,O=C(/C=C/c1ccc(Cl)c(Cl)c1)NCCCCCN1CCN(C(=O)Nc2ccc(Cl)c(C(F)(F)F)c2)CC1,inactive
19,CCN1CCC(N(Cc2ccc(-c3ccc(C(F)(F)F)cc3)cc2)C(=O)Cn2c(CCc3cccc(F)c3F)cc(=O)c3ccccc32)C1 (stereo not given),inactive
20,Cc1cc2nc(-c3ccc(/C=C/C(=O)NCc4ccc(Cl)c(Cl)c4)cc3)[nH]c2cc1C,inactive

row,Structure (SMILES),outcome
1,CC(=O)Nc1cccc(CNCc2ccc(-c3cnc(N4CCCC(C)(C)C4)nc3)cc2)c1,inactive
2,Cc1cc(NCCc2ccccc2)nc(/N=C(\N)Nc2ccccc2Cl)n1,inactive
3,CC(C)CC(NC(=O)c1cccc(OCCN2CCOCC2)c1)C(=O)NC(/C=N/NC(=O)c1ccccc1)CCc1ccccc1 (stereo not given),inactive
4,CC(C)(C)c1cc(C(=O)Nc2ccc(C(=N)N)cc2)c(O)c(C(C)(C)C)c1,inactive
5,Cc1ccc2c(NN=Cc3ccc(N(C)C)cc3)cc(C)nc2c1,inactive
6,CC1CCCN(S(=O)(=O)c2cc(Br)cc3c2N(C(=O)C2CC2)CC3)C1 (stereo not given),inactive
7,Cc1cc(OCCCN2CCCCC2)ccc1NC(=O)COc1ccc(Cl)cc1C(=O)c1cc(C#N)cc(C(F)(F)F)c1,inactive
8,CCCCCCN1CCC(NCc2cccc([N+](=O)[O-])c2)CC1,inactive
9,CCCCCN1CCCN(Cc2cccc(NC(=O)c3ccc(Cl)c(Cl)c3)c2)CC1,inactive
10,CCc1c(CCNCCCCCCNCCc2ccc([N+](=O)[O-])cc2)ccc(OC)c1OC,inactive
11,Cc1cc(-c2ccc(NC(=O)N3CCc4cc(Br)c(N5CCN(C)CC5)cc43)cc2)ccc1C#N,inactive
12,COc1ccccc1C1CCN(C2CCC(NC(=O)/C=C/c3cc(F)cc(C(F)(F)F)c3)CC2)CC1 (stereo not given),inactive
13,O=[N+]([O-])c1cccc(-c2nc(-c3ccc(Br)cc3)[nH]c2-c2ccc(Br)cc2)c1,inactive
14,COc1ccccc1-c1ccc(CNC(=O)C(CN2CCN(C)CC2)c2ccccc2)cc1 (stereo not given),inactive
15,CCNS(=O)(=O)c1ccc(Oc2ccc([N+](=O)[O-])cc2)cc1,inactive
16,CCOc1cc2ncnc(Nc3ccc(OCc4ccccc4Br)c(OC)c3)c2cc1OCC,inactive
17,Cc1onc(-c2ccccc2Cl)c1C(=O)Nc1cc(Cl)c(Cl)cc1Cl,inactive
18,Cc1cc(OCC(=O)Nc2ccc(-c3nc4ccccc4[nH]3)cc2)cc(C)c1Cl,inactive
19,COc1cc(Cc2cnc(N)nc2N)ccc1OCc1ccc(NC(C)=O)cc1,inactive
20,CCn1c(CN2CCN(Cc3ccccc3)CC2)nc2cc(NC(=O)c3cccs3)ccc21,inactive
